# Bioassay records (PubChem BioAssay)
# Most compounds without a hit are left out; they make up all but 12% or so of the library.
# Pf growth 48h: P. falciparum growth inhibition at 48 hours (one generation); AID 504832; P. falciparum luciferase growth in erythrocytes, 48 h; Potency, µM (top dose mostly 28.7 µM), for inactives: top-dose activity change, negative = inhibition, most hits filed as inhibitors; 310,000 compounds, 5.9% hits; further: on the % scale 0 is the no-effect control and ±100 the full control effect
#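 Parasite viability was followed by luminescence of a genomically integrated firefly luciferase. Cultures held 0.1% parasitemia at 2% hematocrit (final), incubated under 5% CO2 at 37 C.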
# Pf growth 96h: P. falciparum growth inhibition at 96 hour, primary screen for plastid delayed-death inhibitors; P. falciparum luciferase reporter growth, 96 h; 320,000 compounds, 6.9% hits; Potency, µM (series often up to 28.7 µM), for the others: top-dose activity change, negative = inhibition, usual class: inhibitors; further: on the % scale 0 is the no-effect control and ±100 the full control effect
#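 Plates of compound plus infected erythrocytes (2% hematocrit, 0.05% parasitemia final) incubate 96 hours, 37 C, 5% CO2. Detection reagent added; reduced luminescence from the parasites' luciferase reporter flags inhibition.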
# Sm TGR inh: blocks Schistosoma mansoni thioredoxin glutathione reductase; purified TGR, DTNB reduction, TNB absorbance 405 nm; Potency, µM (titrated, usually from 114 µM), inactives show at the top dose activity change, negative = inhibition, usual class: inhibitors; 360,000 compounds, 3% hits; AID 485364; further: on the % scale 0 is the no-effect control and ±100 the full control effect; nearly all actives have a fitted effect of over 60% in size
#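 Kinetic colorimetric format: TGR-catalysed, NADPH-driven DTNB reduction monitored via TNB absorbance. Enzyme dispensed at 20 nM; compound exposure 15 min at room temperature before reaction start.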
# AmpC detergent: blocks E. coli AmpC beta-lactamase in detergent assay | Potency, µM (highest dose often 114 µM), for the others: at the highest dose activity change, negative = inhibition, most hits filed as inhibitors | 370,000 compounds, 0.041% hits | P00811 | AmpC hydrolysis of nitrocefin, absorbance 480 nm, 0.01% Triton;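 further: 0% = no-compound wells and -100% = no-enzyme wells; nearly all actives have a fitted effect of over 25% in size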
# Target sequence (P00811 whole entry, looked up): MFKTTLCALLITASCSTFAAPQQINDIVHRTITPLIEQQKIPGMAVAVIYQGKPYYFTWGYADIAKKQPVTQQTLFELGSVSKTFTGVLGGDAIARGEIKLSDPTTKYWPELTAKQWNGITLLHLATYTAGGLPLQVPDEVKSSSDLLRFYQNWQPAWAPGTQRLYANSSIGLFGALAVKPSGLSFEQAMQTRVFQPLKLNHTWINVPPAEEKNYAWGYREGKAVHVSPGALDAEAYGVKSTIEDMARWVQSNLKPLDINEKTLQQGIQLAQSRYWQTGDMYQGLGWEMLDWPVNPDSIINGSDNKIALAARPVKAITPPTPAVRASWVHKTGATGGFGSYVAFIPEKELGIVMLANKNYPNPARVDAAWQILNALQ
#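 AmpC (5.3 nM in the dispensed reagent) in 20 mM phosphate pH 7.0 with 0.01% (detergent screen) or 0.0001% Triton X-100 was preincubated with compounds for 15 min at room temperature. Nitrocefin was then added from an 800 uM solution, and hydrolysis was followed at 480 nm.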
# SARS PLP yeast: SARS-CoV PLP inhibition in yeast; 330,000 compounds, 0.19% hits; Potency, µM (titrated, usually from 32.9 µM), without a hit: at the top dose activity, positive = growth rescue, actives largely listed as activators; AID 485353; S. cerevisiae expressing SARS-CoV PLpro, growth rescue; calls by dose curve; further: 0% is about no effect; nearly all actives have a fitted effect of over 55% in size
# AmpC inh no detg: blocks E. coli AmpC beta-lactamase in detergent-free assay; P00811; AmpC nitrocefin hydrolysis, absorbance 480 nm, 0.0001% Triton; Potency, µM (top dose mostly 57.1 µM), for inactives: top-dose activity change, negative = inhibition, usual class: inhibitors; 330,000 compounds, 0.52% hits;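 further: plate controls were no compound for no effect and no enzyme for full effect; nearly all actives have a fitted effect of over 20% in size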
#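 20 mM phosphate pH 7.0 + 0.01% (detergent screen) or 0.0001% Triton X-100; 5.3 nM AmpC reagent; cpd preinc 15 min RT; nitrocefin (800 uM stock) to start; A480 q20 s × 4 min; Activity was normalised to no-enzyme and no-compound control wells.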
# An asterisk follows results filed as active; ? = inconclusive; nt = no result given; [ ] = remark or other dose. Unless noted, the call rests on the fitted dose curve; in most records, active means well fitted curve in the direction sought with a large enough effect; inconclusive means small, poorly fitted or top-dose-only effect, or another doubt; inactive means no such curve, though single readings can be large; an effect the other way counts as inactive or inconclusive. Potency means the concentration at half of the fitted maximal effect.
SMILES,Pf growth 48h,Pf growth 96h,Sm TGR inh,AmpC detergent,SARS PLP yeast,AmpC inh no detg
Cc1cccc(N2C(=O)CC(N3CCN(Cc4ccc(Cl)cc4)CC3)C2=O)c1 (configuration not stated),15%,?,45µM*,2%,-5%,-10%
CCC(=O)Nc1cccc(C2=NOC3(C2)C[C@H](C(N)=O)N(C(=O)c2ccc(Cl)cc2)C3)c1 (some centres not stated),?,-15%,-14%,-6%,-1%,79%
Cc1ccc2[nH]c(=O)c(C(c3nnnn3C(C)(C)C)N(Cc3ccco3)CC3CCCO3)cc2c1 (configuration not stated),6.6µM*,?,-17%,-12%,3%,-11%
O=S(=O)(c1cccc(-c2nnc3n2CCCCC3)c1)N1CCCC1,-2%,2%,0%,?,-5%,-10%
CCOc1ccccc1Nc1nc(-c2sc(NC(=O)c3ccc([N+](=O)[O-])cc3)nc2C)cs1,3.3µM*,?,16%,5%,-1%,-17%
Cc1nn(CCCC(=O)NCCc2ccc(Cl)cc2)c(=O)c2nn(-c3ccccc3)c(C)c12,-13%,13µM*,-4%,0%,3%,17%
O=C1NC(=O)N(c2ccc3c(c2)OCO3)C(=O)/C1=C\c1ccsc1,0%,10%,?,2%,-4%,-17%
CC1(C)Cc2c(sc(NC(=O)C(=O)NCC3CCCO3)c2C(N)=O)CO1 (configuration not stated),-24%,?,-9%,5%,-4%,-12%
O=C1c2ccccc2NC(c2ccc(O)cc2)N1Cc1ccco1 (configuration not stated),-24%,?,?,-2%,5%,-41%
Cc1ccc2[nH]c(=O)c(CN(C(=O)c3cccc([N+](=O)[O-])c3)C(C)C)cc2c1,10%,0%,-15%,0%,1%,6%
CC(C)(C)n1nnnc1C(c1ccccc1F)N(Cc1ccco1)CC1CCCO1 (configuration not stated),13µM*,-18%,?,?,-6%,60%
Cc1ccc(NC(=O)CCCn2c(=O)c3cccn3c3cccnc32)c(Cl)c1,nt,nt,5%,10%,nt,nt
O=C(O)CC1SC(=Nc2ccc(O)cc2)NC1=O (configuration not stated),4%,41%,-3%,-3%,-1%,-20%
COc1ccc(C(C(=O)NCC2CCCO2)N(Cc2ccccc2)C(=O)c2snc(C(N)=O)c2N)cc1OC (configuration not stated),?,?,9%,-2%,4%,57%
Cc1ccc(N(C)C(=O)n2cnc3ccccc32)cc1,3.7µM*,9.3µM*,-1%,-8%,1%,6%
COc1ccccc1C(=O)Nc1cccc(S(=O)(=O)N2CCCC2)c1,-2%,-17%,13%,2%,-1%,0%
COc1ccc(-c2nnc(SCC(=O)N3CCOCC3)o2)cc1OC,11%,12µM*,2%,?,-2%,3%
O=C(CN(C(=O)CNC(=O)c1cccs1)c1ccccc1F)NC1CCCC1,-7%,?,3%,-6%,-2%,-1%
CCN(CC)S(=O)(=O)c1ccc(C(=O)/C=C/c2ccc(-c3ccc([N+](=O)[O-])cc3)o2)cc1,3%,19%,16µM*,-1%,-1%,-33%
COc1ccccc1NC(=O)CSc1oc(-c2ccc(F)cc2)nc1S(=O)(=O)c1ccc(Br)cc1,nt,nt,5%,6%,nt,nt
COc1ccc(Cn2c(=O)[nH]c3cc(C(=O)Nc4ccc(N5CCN(C)CC5)cc4)ccc32)cc1,-21%,?,2%,9%,27%,-3%
CSc1nc(Oc2ccc3ccccc3c2)c2ccccc2n1,10µM*,?,-2%,-4%,-6%,?
O=C(Nc1ccc(Cl)cc1)/C(=C/c1ccc([N+](=O)[O-])cc1)c1nc2ccccc2s1,2.1µM*,1.5µM*,-13%,-9%,-2%,-13%[2.29 µM]
CCN1c2ccccc2NC2C1C(C(C)=O)C(=O)N2c1ccc(Cl)cc1 (configuration not stated),13µM*,-102%,-10%,-14%,-12%,45%
CCOC(=O)Nc1ccc2c(c1)N(C(=O)N(C)C)c1ccccc1CC2,?,-1%,15%,7%,-31%,64%
SMILES,Pf growth 48h,Pf growth 96h,Sm TGR inh,AmpC detergent,SARS PLP yeast,AmpC inh no detg
CCC(CC)C(=O)Nc1ccc(Sc2ccc([N+](=O)[O-])cc2)cc1,7.4µM*,?,3%,10%,5%,-35%
COc1ccccc1Cc1nc2ccccc2nc1SCC(=O)N1CCN(c2ccccc2)CC1,nt,nt,10%,25%,nt,nt
CCn1c(COC(=O)CNC(=O)c2cc(OC)c(OC)c(OC)c2)nc2cc(S(=O)(=O)N(C)C)ccc21,-1%,3%,-1%,?,0%,82%
O=C(Cn1nc(C(=O)O)c2ccccc2c1=O)Nc1cc(Cl)cc(Cl)c1,3%,7%,-14%,-3%,-6%,11µM*
Cc1ccn(C)c(=N)c1,6%,-13%,17%,-12%,-1%,-18%
CCc1nn2c(=O)c(S(=O)(=O)Nc3ccc(OC)c(Cl)c3)c(C)nc2s1,nt,nt,-9%,-7%,nt,nt
COc1ccc(NC(=O)CS(=O)(=O)c2cn(CC(=O)N3CCCC3)c3ccccc23)c(OC)c1,-15%,-18%,1%,-13%,-3%,30%
Cc1ccccc1NC(=O)c1cccc(NC(=O)c2ccco2)c1,31%,?,7%,5%,-2%,-12%
N#Cc1ccc[n+](CC(=O)c2ccc(NC(=O)c3ccccc3)cc2)c1,?,9%,-20%,7%,0%,-8%
O=C(C1=C(O)C(=O)N(CCN2CCOCC2)C1c1ccco1)c1cc2ccccc2o1 (configuration not stated),13%,0%,22µM*,0%,-1%,-18%
O=[N+]([O-])c1ccc(Sc2ccccc2)nc1,-1%,-110%,0%,-2%,-3%,-8%
Cc1cccc(Cn2c(=O)n(-c3ccc(Cl)c(Cl)c3)c(=O)c3c(C)c(C)sc32)c1,nt,nt,10%,22%,nt,nt
Oc1ccc(NCc2ccccc2OCc2ccccc2Cl)cc1,nt,nt,35µM*,3%,nt,nt
O=C(NC1CCCCCC1)C1c2ccccc2C(=O)N1Cc1ccco1 (configuration not stated),0%,1µM*,50µM*,3%,-11%,-27%
CCCCn1c(=O)n(CC(=O)Nc2ccc(OC)c(Cl)c2)c(=O)c2c1nc(CO)n2CCC,10µM*,nt,3%,6%,1%,58%
Cc1cccc(N(C(=O)c2snc(C(N)=O)c2N)C(C(=O)NCC2CCCO2)c2ccc(N(C)C)cc2)c1C (configuration not stated),?,7.4µM*,7%,2%,6%,4%
Cn1c(=O)c2c(nc(N3CCC(C(N)=O)CC3)n2CCSc2nc3ccccc3s2)n(C)c1=O,2.9µM*,3%,0%,5%,0%,-13%
COc1ccc(CNC(=O)c2ccncc2)cc1,1%,3.3µM*,5%,0%,1%,-2%
